Source: paper PMC8384837, “Expanding the binding specificity for RNA recognition by a PUF domain”

Experiments:
Assay in all cases: yeast three-hybrid, YBZ-1, SC-Leu-His + 0.5 mM 3-AT, 4 days
Details in all cases: tags: N-Gal4 AD-HA kept; label: inside an RPR1-promoter hybrid RNA with tandem MS2 sites; ssRNA
[1] = biological target: PUM1 PUF domain R5-RHQ (Homo sapiens, UniProt Q14671 828-1176, C1007R;R1008H)
In short: (§1)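 Each repeat of the Pumilio-1 PUF domain was randomized at its three base-contacting residues, and these libraries were co-expressed from a centromeric plasmid with matching RNA elements in strain YBZ-1. After four days on SC-Leu (input) or SC-Leu-His + 0.5 mM 3-AT (selection), the repeat regions were PCR-amplified and Illumina-sequenced. The interaction score compares variant frequency between input and selection as a log change, computed in log2 with a pseudocount of 1 for absent variants.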

[2] = biological target: PUM1 PUF domain R5-KST (Homo sapiens, UniProt Q14671 828-1176, C1007K;R1008S;Q1011T)
In short: as §1

[3] = biological target: PUM1 PUF domain R5-RPD (Homo sapiens, UniProt Q14671 828-1176, C1007R;R1008P;Q1011D)
In short: as §1

[4] = biological target: PUM1 PUF domain R5-RNW (Homo sapiens, UniProt Q14671 828-1176, C1007R;R1008N;Q1011W)
In short: as §1

[5] = biological target: PUM1 PUF domain R3-APL (Homo sapiens, UniProt Q14671 828-1176, C935A;R936P;Q939L)
In short: as §1

[6] = biological target: PUM1 PUF domain R4-SRL (Homo sapiens, UniProt Q14671 828-1176, N971S;H972R;Q975L)
In short: as §1

[7] = biological target: PUM1 PUF domain R4-YRL (Homo sapiens, UniProt Q14671 828-1176, N971Y;H972R;Q975L)
In short: as §1

[8] = biological target: PUM1 PUF domain R5-QRK (Homo sapiens, UniProt Q14671 828-1176, C1007Q;Q1011K)
In short: as §1

[9] = biological target: PUM1 PUF domain R8-RHG (Homo sapiens, UniProt Q14671 828-1176, N1122R;Y1123H;Q1126G)
In short: as §1

[10] = biological target: T1, PUM1 PUF domain R6-RFC (Homo sapiens, UniProt Q14671 828-1176, N1043R;Y1044F;Q1047C)
T1 sequence: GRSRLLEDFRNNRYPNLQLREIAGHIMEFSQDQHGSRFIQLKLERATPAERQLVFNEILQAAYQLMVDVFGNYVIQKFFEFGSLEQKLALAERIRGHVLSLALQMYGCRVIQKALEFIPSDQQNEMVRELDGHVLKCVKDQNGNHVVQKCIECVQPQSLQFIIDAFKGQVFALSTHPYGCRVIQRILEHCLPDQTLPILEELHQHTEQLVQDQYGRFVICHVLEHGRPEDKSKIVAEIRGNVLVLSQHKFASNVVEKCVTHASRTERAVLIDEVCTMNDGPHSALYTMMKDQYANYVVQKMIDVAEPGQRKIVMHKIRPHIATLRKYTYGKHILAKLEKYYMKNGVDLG
In short: as §1

In the case of “GGCUAGAACUAGUGGAUCCCCCGGCGCCCGGCGGCUCGAGCCCGGGUAAGUGUGAAUAGUCUGCAUGCCGCCGGGCGCCAUGCCUGCAGGUCGACUCUAGAAAACAUG”, the binding signal [1] is reported as 4.24 log2 enrichment (interaction score).

In the case of “GGCUAGAACUAGUGGAUCCCCCGGCGCCCGGCGGCUCGAGCCCGGGUAAGUGUUAAUAGUCUGCAUGCCGCCGGGCGCCAUGCCUGCAGGUCGACUCUAGAAAACAUG”, the binding signal [2] is reported as 2.74 log2 enrichment (interaction score), the binding signal [3] is reported as 2.4 log2 enrichment (interaction score) and the binding signal [4] is reported as 2.82 log2 enrichment (interaction score).

“GGCUAGAACUAGUGGAUCCCCCGGCGCCCGGCGGCUCGAGCCCGGGUAAGUGUCAAUAGUCUGCAUGCCGCCGGGCGCCAUGCCUGCAGGUCGACUCUAGAAAACAUG” was tested, and the binding signal [2] was 4.03 log2 enrichment (interaction score), the binding signal [3] was 3.41 log2 enrichment (interaction score) and the binding signal [4] was 0.29 log2 enrichment (interaction score).

“GGCUAGAACUAGUGGAUCCCCCGGCGCCCGGCGGCUCGAGCCCGGGUAAGUGUAAAUAGUCUGCAUGCCGCCGGGCGCCAUGCCUGCAGGUCGACUCUAGAAAACAUG” was tested, and the binding signal [5] was 3.04 log2 enrichment (interaction score), the binding signal [6] was 3.87 log2 enrichment (interaction score) and the binding signal [7] was 3.01 log2 enrichment (interaction score). For the same sequence, the binding signal [8] was 2.97 log2 enrichment (interaction score), the binding signal [9] was 4.31 log2 enrichment (interaction score) and the binding signal [10] was 4.13 log2 enrichment (interaction score).

In the case of “GGCUAGAACUAGUGGAUCCCCCGGCGCCCGGCGGCUCGAGCCCGGGUAAGCGUAAAUAGUCUGCAUGCCGCCGGGCGCCAUGCCUGCAGGUCGACUCUAGAAAACAUG”, the binding signal [9] is reported as 4.32 log2 enrichment (interaction score).

In the case of “GGCUAGAACUAGUGGAUCCCCCGGCGCCCGGCGGCUCGAGCCCGGGUAAGUGAAAAUAGUCUGCAUGCCGCCGGGCGCCAUGCCUGCAGGUCGACUCUAGAAAACAUG”, the binding signal [10] is reported as 1.2 log2 enrichment (interaction score).
